Our source for the binding signal values is article PMC11574364.

Targets include IGF2BP2(1-2) (Homo sapiens, UniProt Q9Y6M1); FXR1(1-2) (Homo sapiens, UniProt P51114); RBPMS (Homo sapiens, UniProt Q93062).
What all share (assay): protein domain microarray probed with biotinylated miRNA; Domain array: 20 mM Tris-HCl pH 7.4, 200 mM KCl, 0.2 mM EDTA, 0.05% NP40, 2 ug/ul heparin, overnight 4 C. ORF array: PBS pH 7.0 with RNase inhibitor, 100 ng RNA; high values mean tight binding
What all share (settings): ssRNA

A further test addresses T1, STAU2(4) (Homo sapiens, UniProt Q9NUL3).
T1 sequence: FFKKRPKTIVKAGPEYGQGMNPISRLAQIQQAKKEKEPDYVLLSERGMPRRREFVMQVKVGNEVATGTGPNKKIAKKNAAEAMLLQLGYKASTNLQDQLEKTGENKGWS

The next test addresses T2, RBM19(1) (Homo sapiens, UniProt Q9Y4C8).
T2 sequence: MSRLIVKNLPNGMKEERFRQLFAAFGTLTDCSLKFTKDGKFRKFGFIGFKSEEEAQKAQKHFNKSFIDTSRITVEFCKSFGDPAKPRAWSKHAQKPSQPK

For another test, the target named is T3, RBM11 (Homo sapiens, UniProt P57052).
T3 sequence: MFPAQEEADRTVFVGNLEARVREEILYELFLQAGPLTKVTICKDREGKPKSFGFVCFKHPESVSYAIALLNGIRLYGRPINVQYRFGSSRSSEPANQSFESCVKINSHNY

In a further test the target is T4, REXON (Homo sapiens, UniProt Q96IC2).
T4 sequence: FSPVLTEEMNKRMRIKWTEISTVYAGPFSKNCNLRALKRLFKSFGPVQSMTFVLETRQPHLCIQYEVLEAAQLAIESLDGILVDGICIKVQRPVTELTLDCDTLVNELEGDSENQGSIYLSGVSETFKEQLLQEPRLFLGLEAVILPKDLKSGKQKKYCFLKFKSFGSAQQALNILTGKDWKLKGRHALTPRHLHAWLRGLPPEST

The target of a further test is T5, TRA2B (Homo sapiens, UniProt P62995).
T5 sequence: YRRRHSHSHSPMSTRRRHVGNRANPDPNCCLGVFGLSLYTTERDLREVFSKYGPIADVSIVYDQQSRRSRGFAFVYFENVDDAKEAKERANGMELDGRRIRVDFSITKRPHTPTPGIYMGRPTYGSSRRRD

The next test has as its target T6, SFRS12 (Homo sapiens, UniProt Q8WXA9).
T6 sequence: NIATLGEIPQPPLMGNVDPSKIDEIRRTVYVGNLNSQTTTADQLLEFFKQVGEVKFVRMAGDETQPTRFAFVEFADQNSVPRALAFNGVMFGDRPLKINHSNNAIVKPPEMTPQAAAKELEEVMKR

The target of a further test is T7, RAVER1 (Homo sapiens, UniProt Q8IY67).
T7 sequence: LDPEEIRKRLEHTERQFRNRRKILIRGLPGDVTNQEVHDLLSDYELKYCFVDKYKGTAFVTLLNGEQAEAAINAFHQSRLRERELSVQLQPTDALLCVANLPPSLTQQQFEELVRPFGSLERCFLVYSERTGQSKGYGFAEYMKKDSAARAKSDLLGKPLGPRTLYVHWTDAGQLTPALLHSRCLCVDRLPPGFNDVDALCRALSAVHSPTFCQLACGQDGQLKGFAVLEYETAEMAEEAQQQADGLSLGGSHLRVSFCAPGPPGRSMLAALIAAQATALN

RBPMS, sequence (Q93062 1-125): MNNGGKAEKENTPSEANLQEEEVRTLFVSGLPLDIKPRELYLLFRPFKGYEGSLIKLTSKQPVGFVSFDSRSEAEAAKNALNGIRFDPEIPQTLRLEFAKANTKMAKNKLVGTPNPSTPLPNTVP
FXR1(1-2), sequence (P51114 201-372): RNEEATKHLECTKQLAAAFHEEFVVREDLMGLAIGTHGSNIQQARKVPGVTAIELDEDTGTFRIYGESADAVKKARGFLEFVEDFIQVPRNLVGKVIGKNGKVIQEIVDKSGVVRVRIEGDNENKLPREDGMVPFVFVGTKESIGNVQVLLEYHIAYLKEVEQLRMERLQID
IGF2BP2(1-2), sequence (Q9Y6M1 176-362): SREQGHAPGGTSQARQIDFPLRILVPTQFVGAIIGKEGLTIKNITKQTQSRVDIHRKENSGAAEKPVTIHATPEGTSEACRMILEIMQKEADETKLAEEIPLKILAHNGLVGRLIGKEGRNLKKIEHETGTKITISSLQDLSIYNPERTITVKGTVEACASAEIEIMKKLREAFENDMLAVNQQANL

As to AGAGGUAGUAGGUUGCAUAGUU, the binding signal with STAU2(4) worked out at 100.36 ± 0.0283 fluorescence intensity; with RBM19(1), 400 ± 17.2 fluorescence intensity; in the test with RBM11, 28 ± 4.14 fluorescence intensity; in the test with REXON, 106 ± 7.17 fluorescence intensity; in the test with IGF2BP2(1-2) it was 23 ± 1.49 fluorescence intensity; in the test with FXR1(1-2) it was 46.8 ± 0.523 fluorescence intensity. Moreover, the binding signal with RBPMS was 754 ± 55.2 fluorescence intensity; with TRA2B it was 1220 ± 41.8 fluorescence intensity; with SFRS12, 364 ± 21 fluorescence intensity.
Regarding UGAGGUAGUAGGUUGUAUGGUU, the binding signal with STAU2(4) amounted to 168 ± 2.52 fluorescence intensity; with RBM19(1), 519 ± 35.8 fluorescence intensity; in the test with RBM11, 36.7 ± 5.74 fluorescence intensity; in the test with RAVER1 it was 26.62 ± 0.0495 fluorescence intensity; with REXON it was 102 ± 6.23 fluorescence intensity; with IGF2BP2(1-2), 26.07 ± 0.24 fluorescence intensity. Besides, the binding signal in the test with FXR1(1-2) came to 95 ± 11.4 fluorescence intensity; with RBPMS, 145 ± 43.8 fluorescence intensity; in the test with TRA2B it was 1050 ± 32.8 fluorescence intensity; with SFRS12, 264 ± 26.8 fluorescence intensity.
UGAGGUAGUAGGUUGUAUAGUU: the binding signal with STAU2(4) was found to be 31.34 ± 0.269 fluorescence intensity; with RBM19(1), 132 ± 21 fluorescence intensity; in the test with RAVER1, 21.1 ± 4.28 fluorescence intensity; with REXON it was 30.1 ± 0.375 fluorescence intensity; with FXR1(1-2), 34.3 ± 0.7 fluorescence intensity; with RBPMS, 63.4 ± 5.39 fluorescence intensity. Besides, the binding signal with TRA2B came to 97.2 ± 22.2 fluorescence intensity; with SFRS12, 44.9 ± 2.62 fluorescence intensity.
Consider UAGCUUAUCAGACUGAUGUUGA, for which the results for the binding signal with RBM19(1), with FXR1(1-2) and with SFRS12 were 37.3 ± 6.15 fluorescence intensity, 31.1 ± 0.919 fluorescence intensity and 30.2 ± 10.4 fluorescence intensity, respectively.
As for CAGUGCAAUGAUGAAAGGGCAU, the binding signal amounted to 92.53 ± 0.0283 fluorescence intensity in the test with STAU2(4); 249 ± 33.6 fluorescence intensity with RBM19(1); 25.7 ± 8.53 fluorescence intensity with RBM11; 88.4 ± 1.34 fluorescence intensity with REXON; 24.1 ± 3.02 fluorescence intensity in the test with IGF2BP2(1-2); 111.8 ± 0.544 fluorescence intensity with FXR1(1-2). Moreover, the binding signal with RBPMS was 844 ± 72.7 fluorescence intensity; with TRA2B, 656 ± 15.9 fluorescence intensity; with SFRS12, 243 ± 4.09 fluorescence intensity.
Regarding UGAGGUAGUAGGUUGUGUGGUU, the binding signal with STAU2(4) was 275.8 ± 2.53 fluorescence intensity; with RBM19(1), 592 ± 96.6 fluorescence intensity; in the test with RBM11 it was 26.6 ± 2.58 fluorescence intensity; with RAVER1, 22.3 ± 5.17 fluorescence intensity; with REXON it was 198.5 ± 0.0919 fluorescence intensity; with IGF2BP2(1-2) it was 31.4 ± 2.92 fluorescence intensity. The binding signal in the test with FXR1(1-2) was 436 ± 32.2 fluorescence intensity; in the test with RBPMS it was 168 ± 4.32 fluorescence intensity; with TRA2B, 748 ± 54 fluorescence intensity; with SFRS12 it was 314 ± 21.7 fluorescence intensity.
